Assay results published in PubChem BioAssay.

The compounds below were run against Follistatin-related protein 3 (Homo sapiens) (UniProt O95633) (assay: FSTL3 binders on small-molecule microarrays, primary screen, biochemical, small-molecule microarray, 635 nm fluorescence (AID 1105;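 further: score merges emission near 667 nm and signal to noise per printed spot across three slides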)). Conditions: FSTL3 binding, higher = more signal.
Sequence of Follistatin-related protein 3 (Homo sapiens) (O95633 whole entry, looked up): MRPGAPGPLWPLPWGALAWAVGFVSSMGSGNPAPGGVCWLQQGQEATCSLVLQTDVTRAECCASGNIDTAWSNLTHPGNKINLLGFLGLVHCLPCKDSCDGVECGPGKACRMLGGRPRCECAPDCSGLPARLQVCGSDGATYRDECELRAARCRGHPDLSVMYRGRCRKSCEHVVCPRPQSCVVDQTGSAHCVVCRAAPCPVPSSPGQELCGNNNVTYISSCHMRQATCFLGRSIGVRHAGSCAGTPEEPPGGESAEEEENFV

| Compound | composite z-score |
| --- | --- |
| CCOC(=O)C1=CCC(c2ccc(C)cc2)N(S(=O)(=O)c2ccc(C)cc2)C1 (stereo not given) | 0.058 |
| CN(C)CCCNC(=O)[C@@]1(c2ccc([N+](=O)[O-])cc2)CC(=O)N(C2CCCCC2)[C@@H]1c1ccc(CO)cc1 | 0.156 |
| CC(=O)N1Cc2ccccc2C[C@@]2(COC(c3ccc(OCCCO)cc3)=N2)C1=O | 1.13 |
| COCCOC(=O)N1C(=O)[C@@]2(c3cc(C#CC4=CCCCC4)ccc31)[C@H](C(=O)Nc1nc3ccccc3s1)[C@H]1C(=O)O[C@H](c3ccccc3)[C@H](c3ccccc3)N1[C@@H]2c1ccc(OCCO)cc1 | 0.908 |
| C=CC[C@]1(C(=O)N2CCCCC2)N=C(c2ccc(OCCCO)cc2)O[C@H]1c1ccccc1 | -0.0013 |
| O=C1NCC(=O)N2[C@@H]1C[C@@H](C(=O)O)[C@H]2c1cccc(OCCO)c1 | 1.66 |
| O=C1O[C@H](c2ccccc2)[C@H](c2ccccc2)N2[C@H]1[C@@H](C(=O)O)[C@]1(C(=O)Nc3ccc(C#CCCO)cc31)[C@H]2c1ccc(O)cc1 | -0.321 |
| C=CCOC(=O)[C@H]1[C@@H]2C(=O)O[C@@H](c3ccccc3)[C@@H](c3ccccc3)N2[C@@H](c2ccc(OCCOC(=O)[C@@H]3C[C@@H]4C(=O)N[C@@H](CCCCN(C)C)C(=O)N4[C@@H]3c3ccc(O)cc3)cc2)[C@]12C(=O)Nc1ccc(I)cc12 | 1.08 |
| CC(C)(C)OC(=O)CC[C@]12N=C(c3ccc(OCCCO)cc3)O[C@H]1c1ccccc1N(CCS(=O)(=O)c1ccccc1)C2=O | 0.975 |
| CN(C)C(=O)[C@@]1(Cc2ccccc2CN=[N+]=[N-])N=C(c2ccc(OCCCO)cc2)O[C@H]1c1ccccc1 | -0.283 |
| COc1cc2c(cc1OC)CN(C(=O)[C@H]1[C@@H]3C(=O)O[C@@H](c4ccccc4)[C@@H](c4ccccc4)N3[C@@H](c3ccc(O)cc3)[C@]13C(=O)Nc1ccc(C#CC4=CCCCC4)cc13)CC2 | 1.43 |
| CN1C(=O)C2C=CC(C(O)c3cc(C(F)(F)F)cc(C(F)(F)F)c3)N(N3CCCCC3)C2C1=O (stereo not given) | 0.0198 |
| COCC(=C=CC[C@H](O)c1ccccc1OCCO)C[C@H](O)c1cc(Cl)cc(Cl)c1O | 0.897 |
| CCCN1C(=O)[C@]2(CCS(=O)(=O)c3ccccc3)N=C(c3ccc(OCCCO)cc3)O[C@@H]2c2ccccc21 | 1.05 |
| COc1cc2c(cc1OC)CN(C(=O)[C@H]1[C@@H]3C(=O)O[C@@H](c4ccccc4)[C@@H](c4ccccc4)N3[C@@H](c3ccc(O)cc3)[C@]13C(=O)Nc1ccc(C#CCNC(N)=O)cc13)CC2 | 0.903 |
| CN(C)CCCNC(=O)[C@@]1(C)c2ccccc2C(=O)N(Cc2cc(F)cc(C(F)(F)F)c2)[C@H]1c1ccc(CO)cc1 | -1.19 |
| O=C1C2C=CC(C(O)C3CCCCC3)N(Nc3ccc([N+](=O)[O-])cc3)C2C(=O)N1c1ccccc1 (stereo not given) | -0.677 |
| O=C1OCCC/C=C\[C@H]2OC34C=CCN(c5ccc6ccccc6c5)C(=O)[C@H]3N(CCCCCCO)C(=O)[C@@H]4C12 (stereo not given in full) | 0.0824 |

| Compound | composite z-score |
| --- | --- |
| COCCOC(=O)N1C(=O)[C@@]2(c3cc(C#CCNC(N)=O)ccc31)[C@H](C(=O)NC[C@H](O)c1ccccc1)[C@H]1C(=O)O[C@H](c3ccccc3)[C@H](c3ccccc3)N1[C@@H]2c1ccccc1OCCO | 1.01 |
| CC(C)(C)OC(=O)CC[C@@]12N=C(c3ccc(OCCCO)cc3)O[C@@H]1c1ccccc1N(CCS(=O)(=O)c1ccccc1)C2=O | 1.12 |
| COC(=O)[C@@]1(Cc2ccc(F)cc2)[C@H]2c3cc(C(=O)N4CCCC4)n(Cc4cc(C)n(C)n4)c3C[C@H]2CN1C(=O)c1ccccc1 | -0.261 |
| COC(=O)c1c(CC[C@@H](CO)NC(=O)N2CCC[C@H]2Cn2cc(-c3ccccn3)nn2)oc(C(C)=O)c1C(=O)OC | -0.144 |
| CCOC(=O)[C@H]1CC=C2CC1C(=O)N1CCC[C@@H]1[C@@H]2O[Si](C)(C)C(C)(C)C (stereo not given in full) | -1.02 |
| C=CCC(OC(C)=O)[C@@H]1[C@@H](N(Cc2ccc(-c3ccccc3)cc2)C(=O)Cc2ccc(F)cc2)c2cc(OCCCO)ccc2N1C(=O)c1ccc(-c2ccccc2)cc1 (stereo not given in full) | 0.268 |
| CCOC(=O)C[C@H]1[C@H](OC(=O)Cc2ccc3c(c2)OCO3)[C@@H](NC(=O)c2ccc(-c3ccccc3)cc2)c2cc(OCCCO)ccc2N1C(=O)c1ccc2ccccc2n1 | 0.321 |
| COCCCNC(=O)[C@@]1(Cc2ccccc2)N=C(c2ccc(OCCCO)cc2)O[C@H]1c1ccccc1 | -0.569 |
| NC(=O)[C@@H]1[C@H]2C(=O)O[C@H](c3ccccc3)[C@H](c3ccccc3)N2[C@H](c2ccc(O)cc2)[C@@]12C(=O)Nc1ccc(C#CC3(O)CCCCCC3)cc12 | -0.846 |
| COc1cc2c(cc1O)C(C1CC1)N(Cc1cc3c(cc1Br)OCO3)CC2 (stereo not given) | -1.35 |
| CCCCCC1=C2CNC(CCC)(C(=O)OC)C=C2C(C)C1=O (stereo not given) | -0.435 |
| COc1ccc(C(O)C2C=CC3C(=O)NC(=O)C3N2Nc2ccccn2)c2ccccc12 (stereo not given) | 0.16 |
| COC(=O)C(CC#Cc1ccc2c(c1)[C@]1(C(=O)N2)[C@H](C(=O)O)[C@H]2C(=O)O[C@H](c3ccccc3)[C@H](c3ccccc3)N2[C@@H]1c1ccc(O)cc1)C(=O)OC | -0.662 |
| CC1(C)[C@@H]2CC(C(O)C3C=CC4C(=O)N(c5ccccc5)C(=O)C4N3Nc3ccccc3)=C[C@H]1C2 (stereo not given in full) | 0.114 |
| COc1ccc([Si](C)(C)[C@H]2[C@H](CCn3cc([C@H](O)c4ccccc4)nn3)O[C@@]3(C(=O)N(Cc4cccc(N5CCOC5=O)c4)c4ccccc43)[C@@H]2C)cc1 | 0.769 |
| COc1cc2c(cc1O)C=[N+](Cc1cccc(OC(F)(F)F)c1)CC2 | 0.534 |
| COC(=O)[C@@]1(Cc2ccc(OC)cc2)[C@H]2c3cc(C(=O)N(C)C)n(CCN4CNCC4=O)c3C[C@H]2CN1C(=O)c1ccccc1 | -0.153 |
